Source: PubChem BioAssay (several laboratories)
Shn3 3UTR inh = reduction of Shn3 3'UTR firefly luciferase signal, primary screen, Schnurri-3 inhibitor project, cell-based, Clone20 osteoblasts, set 2; Clone20 osteoblast Shn3 3'UTR firefly luciferase, 24 h; inhibition, % at 12.5 µM; hit rate 0.52% among 360,000; AID 588674, 2011;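 active = mean inhibition of at least 75% with every replicate also reaching 75%; inconclusive = mean inhibition at least 75% but some replicate below; inactive = mean inhibition below 75%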
MITF TRPM1 inh = inhibitors of MITF-dependent TRPM1 promoter reporter, primary screen, cell-based, SK-MEL-5, single point, luciferase; SK-MEL-5 TRPM1 promoter luciferase, 24 h; inhibition, % at 12.5 µM; hit rate 0.83% among 330,000;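 active = mean inhibition across replicates of 60% or more, whatever share of single replicates reaches that level; inconclusive = some that reach 60%, reason not given; inactive = mean inhibition across replicates below 60%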
CF NFkB block = inhibitors of PAF-induced NF-kB signaling, primary screen, cell-based, GFP fluorescence, uHTS; KKLEB NF-kB-GFP reporter, GFP fluorescence overnight; inhibition, % at 5 µM; hit rate 0.86% among 360,000; AID 588850, 2011;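 active = at least 50% inhibition at 5 µM, scaled per plate between neutral and stimulator controls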;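 note: PAF is a Pseudomonas aeruginosa culture filtrate used as stimulus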
KKLEB cytotox = cytotoxicity in KKLEB CF airway cells, primary screen, cytotoxicity control for CF NF-kB inhibitor project, cell-based, uHTS, fluorescence assay plates; KKLEB CF airway cells viability, ATPlite luminescence, overnight; active compounds read low; cells stimulated with P. aeruginosa culture filtrate; activity change (cytotoxicity), % at 5 µM; hit rate 0.36% among 360,000;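 active = corrected activity change at or below -50% at 5 µM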
HIF-2a block = HIF-2a reporter inhibitors, primary screen, luminescence, 786-0 RCC cells. inhibition, % at 18.8 µM. hit rate 0.72% among 360,000. 786-0 RCC cells HIF-2a reporter, luciferase luminescence, overnight. AID 624352, 2012;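 active = inhibition of the luminescence signal of 40% or more relative to plate controls, in a single-dose primary screen at 18.75 µM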
Peg3 promoter = Peg3 promoter-driven luciferase inhibitors, primary screen, cell-based, HeLa, luciferase luminescence | HeLa PEG-Prom luciferase reporter, overnight | inhibition, % at 20 µM | hit rate 1.7% among 360,000 | AID 588405, 2011;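 active = inhibition of at least 50% at 20 µM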
Hits are given with their value; n = inactive; u = inconclusive; x = no result shown. Rows were chosen to be rich in hits. Some 2.8% of all compounds tested hit in one or more screens of this group.

SMILES	Shn3 3UTR inh	MITF TRPM1 inh	CF NFkB block	KKLEB cytotox	HIF-2a block	Peg3 promoter
CC(C)(C)S(=O)N1Cc2cc(C(=O)Nc3ccc(-c4ccccc4)cc3)nc(-c3cccc(-c4cc5ccccc5o4)c3)c2[C@@H]1CCO (stereo not given in full)	n	x	n	n	n	93
CCCCN(C(=O)c1ccccc1F)c1c(N)n(CCC)c(=O)[nH]c1=O	n	n	n	n	n	73
Cc1nc2c(OCc3ccc(F)c(F)c3)cccn2c1N(C)C(=O)CCC1CCCC1	n	x	n	n	n	n
COCCn1c(SCC(=O)Nc2sccc2C(N)=O)nc2cc(Cl)ccc2c1=O	n	n	n	n	n	52
COc1cccc(CNc2nc(NCc3ccccc3)nc3ccsc23)c1	n	x	n	n	n	64
Cc1noc2ncnc(Oc3ccc4ccccc4c3)c12	n	n	n	n	n	n
COc1ccc(CC(N)c2csc(NC(=O)Nc3ccccc3-c3ccccc3)n2)cc1 (stereo not given)	n	x	n	n	n	92
Cc1cc(/C=C2\C(=N)N3C(SCc4ccccc4)=NSC3=NC2=O)c(C)n1Cc1ccccc1	n	n	n	-53	n	n
COc1cccc(/C=N/Nc2nc3ccccc3n3cnnc23)c1	n	n	n	n	n	n
CC1CCCC(NC(=O)COC(=O)c2cccs2)C1C (stereo not given)	n	n	n	n	n	n
C[C@@]12C(=O)Nc3cc(F)ccc3C(=O)N1[C@H]1c3cc(Br)ccc3OC[C@@H]1[C@@H]2c1ccccc1	n	n	n	n	n	54
COc1ccc(NCc2nnc(SCC(=O)Nc3nc(-c4ccccc4)cs3)n2-c2ccccc2)cc1	n	n	n	n	n	83
Cc1nc2ccccn2c1C(=O)OCC#N	n	n	n	n	n	n
CC(=NNC(=S)N(Cc1ccccn1)Cc1ccccn1)c1cnccn1	95	80	n	n	n	54
Nc1nc(Nc2ccccc2)sc1C(=O)c1ccccc1	n	n	87	n	n	91
CC1(C)CCCN(C(=O)c2ccc3c(c2NCCO)C(=O)c2ccccc2C3=O)C1	n	n	n	n	40	n
Cc1ccc(/C=C2\SC(=S)N(CCCC(=O)N3CCOCC3)C2=O)cc1	n	n	n	n	58	n
CCOC(=O)c1ccccc1NC(=O)Cc1c(C(=O)O)n(C)c2ccccc12	n	n	n	n	n	n
Cc1nn(CC(=O)NCCCN2CCC(Cc3ccccc3)CC2)c(=O)c2cc(-c3ccccc3)nn12	n	u	n	n	n	100
CCC(=O)c1cn(CC(=O)Nc2ccccc2Cl)c2ccccc12	89	n	n	n	n	n
CN(C)c1ccc(C=c2c3ccccc3n3c2c2ccccc2[n+]3C)cc1	93	n	n	n	n	71
CCS(=O)(=O)CCSc1nc2ccccc2s1	n	n	n	n	n	n
COc1ccc(N2CCc3c(C)nc4c(OC)cc(OC)cc4c32)cc1	n	n	n	n	n	73.6
OC(c1ccccc1)c1nc(-c2ccc3c(c2)OCO3)cs1 (stereo not given)	n	x	n	n	n	n
CCC(CC)C(=O)N(C)c1c(C)nc2c(OCCC3CCCCC3)cccn12	n	x	n	n	n	n
SMILES	Shn3 3UTR inh	MITF TRPM1 inh	CF NFkB block	KKLEB cytotox	HIF-2a block	Peg3 promoter
CC1=C([N+](=O)[O-])C(c2cccc(Br)c2)C2=C(N1)c1ccccc1C2=O (stereo not given)	n	61	n	-56	n	n
CCCCCCCCCCOC(=O)Cn1c(COc2ccccc2OC)[n+](C)c2ccccc21	89	83	51	-54	42	106
CCCCN(CC)CCCNC(=O)c1ccc(CS(=O)(=O)c2ccccc2C)o1	n	n	n	n	n	n
COc1ccc(NC(=O)c2sc3ncnc(N4CCN(c5ccccn5)CC4)c3c2C)cc1Cl	88	n	n	n	n	n
CC(=O)NC12CC3CC(C1)CC(C(=O)Nc1cccc(S(=O)(=O)N4CCCCCC4)c1)(C3)C2	n	n	n	n	n	n
CCCCN(C(=O)c1ccco1)c1c(N)n(CCC)c(=O)[nH]c1=O	n	n	n	n	n	n
COc1ccccc1C(CNC(=O)c1ccc(C)c(S(=O)(=O)N2CCCCC2)c1)N1CCCC1 (stereo not given)	n	n	n	n	n	n
COc1cc(NS(=O)(=O)c2ccc(OC)c(OC)c2)cc(OC)c1	n	n	n	n	n	52.2
Cc1ccc(F)c(S(=O)(=O)NC(=O)C2(C)CCN2C(=O)Cc2ccccc2)c1 (stereo not given)	n	x	n	n	n	n
COc1ccccc1NC(=O)Nc1nc(C(N)Cc2ccccc2)cs1 (stereo not given)	n	x	n	n	n	60
COC(=O)c1cc(S(=O)(=O)C(C)C)c(S(C)=O)s1 (stereo not given)	x	n	n	n	n	n
COc1cc(/C=C2\C(=O)ON=C2c2ccccc2)cc(Br)c1O	n	n	n	n	51	51
COc1cccc(C(=O)NCCS(=O)(=O)N2CCN(C(=O)c3ccco3)CC2)c1	n	n	n	n	n	n
O=C1CSC(=S)N1c1cccc(O)c1	n	n	n	n	48	n
COc1ccccc1NC(=O)Nc1nc(CC(=O)N2CCN(c3ccccc3F)CC2)cs1	n	n	n	n	n	52
Cc1ccc(-c2csc(=Nc3cccnc3)n2CCCN2CCCC2=O)cc1C	n	n	n	n	n	n
O=C(CN1CCCCC1)N=Nc1c(O)[nH]c2ccccc12	n	n	n	n	n	n
COC(=O)c1sc(N2C(=O)c3oc4ccccc4c(=O)c3C2c2cccc(O)c2)nc1C (stereo not given)	n	n	n	n	n	52
O=C(N/N=C/c1ccc(O)cc1)Nc1cccc2nsnc12	n	n	69	n	n	n
COc1cc(CN2CCNC(=O)C2CC(=O)N(C)CCCN2CCOCC2)cc(OC)c1 (stereo not given)	n	n	n	n	n	n
CCc1ccc2c(c1)CCCN2C(=O)c1ccccc1C(=O)O	87.6	n	n	n	n	n
CNC1=C(N(C(C)=O)c2ccc(Br)cc2)C(=O)c2ccccc2C1=O	n	107	76	-62	60	102
COc1cc(C(=O)NCCCNc2ccc([N+](=O)[O-])cc2)cc(OC)c1OC	n	n	n	n	n	n
